Results: PubChem BioAssay AID602399 (Sanford-Burnham Center for Chemical Genomics, 2012)
Where “and” joins values, the source holds several entries; their conditions need not be identical. Equal values may be shown once. The whole screen tested about 360,000 compounds, of which about 2,800 (0.78%) were called active. No stated cut-off is given here; in the data, active means inhibition above about 26%; inactive means the rest. The entries come from a sample that favours actives as a whole. Some structures have more than one record in an assay (separate samples or runs), and their calls can disagree.

Test system: Nicotinate-nucleotide adenylyltransferase NadD (Staphylococcus aureus N315)
Assay: S. aureus NadD enzyme activity blockers – biochemical, colorimetric, uHTS, primary screen (AID 602399)
Details: purified NadD enzyme, colorimetric absorbance read-out; at 20 µM; stronger effect = higher value

Compound | inhibition
O=S(=O)(c1ccc(-c2ccccc2)cc1)N1CCCC1 | -5.08% (inactive)
CCCc1cc(=O)[nH]c(SCC(=O)Nc2sc3c(c2C#N)CCCC3)n1 | 0.874% (inactive)
COCCNC(=O)C(OC(=O)c1cccs1)c1ccc(F)cc1 (centres undefined) | 2.74% (inactive)
CC1(C(=O)NCc2ccc3c(c2)OCO3)CCN1C(=O)Cc1cccc2ccccc12 (centres undefined) | -4.65% (inactive)
COc1ccc(OC)c(C(=O)c2coc3ccc(O)c(CN4CCOCC4)c23)c1 | 36.3% (active)
Cc1nc(N2CCOCC2)c2c(C)c(C(=O)Nc3ccc(C(F)(F)F)cc3)sc2n1 | -4.82% (inactive)
Cc1ccc(Cn2cc(CN3CC(N4CCN(C)CC4)CS3(=O)=O)nn2)cc1 (centres undefined) | -10.5% (inactive)
Nc1[nH]c(=S)nc2nc(-c3ccccc3)c(-c3ccccc3)nc12 | 31.3% (active)
CCOc1ccc2nc(N3CCCN(C(=O)Nc4ccccc4C)CC3)c(C#N)cc2c1 | 36.8% (active)
CNC(=O)c1ccsc1NC(=O)c1ccc(S(=O)(=O)N2CCc3ccccc32)cc1 | 11.7% (inactive)
Cc1ccc(C(=O)N/C(=C/c2ccc(-c3cccc([N+](=O)[O-])c3)o2)C(=O)NCCCN(C)C)cc1 | -9.94% (inactive)
Cc1cc(C)nc(Nc2n[nH]c(-c3ccccc3N)n2)n1 | -2.89% (inactive)
CC(=O)N1c2ccc(S(=O)(=O)N3CCC(C(=O)NC4CCCCC4C)CC3)cc2CC1C (centres undefined) | 1.28% (inactive)
O=C(Nc1ccc(N2CCN(C(=O)c3cccs3)CC2)cc1)c1cccnc1Cl | 4.87% (inactive)
C=CCOc1ccc(/C=C/C(=O)OCC(=O)NCC2CCCO2)cc1 (centres undefined) | 0.0871% (inactive)
CC(=O)Nc1ccc(NC(=O)C(C)n2c3ccccc3c3nc(=O)cc(C)n32)cc1 (centres undefined) | 1.71% (inactive)
CCn1cc(C(=O)NCCCN2CCCCCC2)c(=O)c2cc(S(=O)(=O)N3CCc4ccccc4C3)ccc21 | 25.6% (active)
CCOc1cc(/C=C2/N=C(c3ccc(C(C)(C)C)cc3)OC2=O)cc(Cl)c1OS(C)(=O)=O | 71.7% (active)
CCc1nn(CCCC(=O)Nc2ccc(C)c(C)c2)c(=O)c2cc3occc3n12 | 5.14% (inactive)
CCn1c(=O)cc(SCC(=O)NCc2ccc3c(c2)OCO3)c2ccccc21 | 1.73% (inactive)
O=C(Nc1nc2ccc([N+](=O)[O-])cc2s1)c1ccc(S(=O)(=O)N2CCCc3ccccc32)cc1 | 34.4% (active)
COc1cc(Cl)c(C)cc1NC(=O)[C@@H]1CCCN1C(=O)c1cccs1 | -0.625% (inactive)
C[C@H]1CC[C@]2(O[C@@H](CCO)C[C@@H](O)[C@@H]2O)O1 | 0.758% (inactive)

Compound | inhibition
CC1CCN(C(=S)NC2CC3CCC2C3)CC1 (centres undefined) | 1.51% (inactive)
COc1cccc(CN(C)C(=O)CC[C@H]2O[C@@H](n3cnc4c(NC(=O)c5ccccc5)ncnc43)[C@H](O)[C@@H]2O)c1 | -1.41% (inactive)
Cc1ccc(C(=O)N/C(=C/c2ccco2)C(=O)NCCc2c[nH]c3ccccc23)cc1C | 2.77% (inactive)
Cc1cc(C(=O)OC(C)C(=O)NC2CCCCC2C)c(C)o1 (centres undefined) | -0.327% (inactive)
Cc1cccn2c(CN(C)C3CCCc4ccccc43)c(C(=O)N3CCOCC3)nc12 (centres undefined) | -3.79% (inactive)
C/C(=N\NC(=O)c1cc(-c2ccc(O)cc2)nc2ccccc12)c1cccnc1 | 5.99% (inactive)
Cc1ccc2sc(NNC(=O)c3ccc4c(c3)OCCO4)nc2c1C | 11.1% (inactive)
COc1ccc(-c2nc3cc(C)ccn3c2NC2CCCCC2)cc1SC1CCCCC1 | 17% (inactive) and 21% (inactive)
CCN(CC)C(=O)c1nc[nH]c1C(=O)N(C)Cc1ccccc1 | -5.16% (inactive)
COc1ccc(NS(=O)(=O)c2cc(NC(=O)CC(=O)c3ccc([N+](=O)[O-])cc3)ccc2C)cc1 | 44.2% (active)
COc1ccc(N=Nc2ccc(O)c(P(=O)(c3ccccc3)c3ccccc3)c2)cc1 | 30.9% (active)
COc1ccccc1OCCOc1ccc(/C=C2\C(=N)N3N=C(C)SC3=NC2=O)cc1 | 29% (active)
Cc1ccc(S(=O)(=O)NCC(=O)N(CC(=O)NC(C)(C)C)Cc2cccs2)cc1 | -3.65% (inactive)
Cc1cccn2c(=O)c3cc(C#N)c(=NC(=O)c4cccnc4)n(CC4CCCO4)c3nc12 (centres undefined) | 0.191% (inactive)
Cc1c2cnn(CC(=O)NCc3ccccn3)c(=O)c2c(C)n1Cc1ccc(Cl)cc1 | 0.351% (inactive)
Oc1ccccc1C1=NN(c2ccccc2)C(c2ccccc2)C1 (centres undefined) | -11.2% (inactive)
CC(C#N)(NC(=O)CN1CCN(S(=O)(=O)c2cc(C(F)(F)F)ccc2Cl)CC1)C1CC1 (centres undefined) | -1.47% (inactive)
O=C(CSc1nnc(-c2cccnc2)n1Cc1ccco1)c1ccc(Cl)c(Cl)c1 | 30.6% (active)
COc1ccccc1C(=O)NCC(=O)OCC(=O)Nc1nnc(-c2ccccc2)o1 | 10.3% (inactive)
Cc1ccc(C(=O)N(CN2CCCC2=O)c2ccc(F)cc2)cc1 | -3.99% (inactive)
COc1ccc(-c2nc3cnccn3c2NC2CCCCC2)cc1-c1cccc(Cl)c1 | 33.8% (active) and 14.3% (inactive)
O=C(CC1SC(=Nc2ccccc2)N(Cc2ccccn2)C1=O)Nc1cccc(Cl)c1 (centres undefined) | 7.98% (inactive)
O=C1C2N=NN(CC(=O)N3N=C(c4cccc5ccccc45)CC3c3ccccc3)C2C(=O)N1c1ccccc1 (centres undefined) | 48.5% (active)

Compound | inhibition
CCc1ccc2c(c1)C1(NN=C(c3ccccc3)S1)C(=O)N2 (centres undefined) | 3.11% (inactive)
COc1ccc(C(NC(=O)C2CCN(CCCc3ccccc3)CC2)c2cccs2)cc1 (centres undefined) | 0.814% (inactive)
O=C1/C(=C/c2ccc(F)cc2)SC(=S)N1NS(=O)(=O)c1ccccc1 | 5.39% (inactive)
COc1ccc(C(=O)N2CCCC(C(=O)c3ccccc3OC)C2)cc1OC (centres undefined) | -7.22% (inactive)
O=C(O)CCCCCCCCc1cn(CN2C(=O)c3ccccc3C2=O)nn1 | 1.47% (inactive)
O=C(NC(Cc1c[nH]c2ccccc12)C(=O)N/N=C/c1ccc(Br)cc1)c1cccs1 (centres undefined) | 32% (active)
N#CC1=C(N)Oc2c(sc3ccccc23)C1c1ccco1 (centres undefined) | 33.4% (active)
COc1ccc(Cc2nnc(SCC(=O)N(c3ccccc3)C(C)C)n(N)c2=O)cc1 | -0.371% (inactive)
Cc1cc(O)c(C(=O)/C=C/c2c(F)c(F)c(F)c(F)c2F)c(=O)o1 | 30% (active)
Cc1noc(C)c1S(=O)(=O)N(C)C[C@H]1Oc2ccc(NC(=O)C3CC3)cc2C(=O)N([C@H](C)CO)C[C@@H]1C | 4.79% (inactive)
Cc1ccc(C2=NN(C(=O)CSc3nc(N)cc(N)n3)C(c3ccco3)C2)cc1 (centres undefined) | 4.52% (inactive)
COc1ccc(N2CCN(C(=O)CNC(=O)c3ccc(C(C)(C)C)cc3)CC2)cc1 | -1.98% (inactive)
O=c1[nH]c(CSc2ncc(-c3ccc(F)cc3)n2Cc2ccco2)nc2ccccc12 | 1.31% (inactive)
O=C(O)CC/C(=C\c1cc2c(cc1Br)OCO2)c1nc2ccccc2s1 | 7.94% (inactive)
O=C(COC(=O)c1ccccc1)Nc1ccccc1Sc1ccccc1 | -7.21% (inactive)
C[C@H](CO)N1C[C@H](C)[C@H](CN(C)C(=O)Nc2ccc(C(F)(F)F)cc2)Oc2c(NC(=O)c3ccncc3)cccc2C1=O | 34% (active)
COc1ccccc1-n1c(SCC(=O)O)nc2sc3c(c2c1=O)CCC3 | -6.38% (inactive)
Cc1c(CCC(=O)N[C@@H](CC(C)C)C(=O)O)c(=O)oc2c(C)c3oc4c(c3cc12)CCCC4 | -0.714% (inactive)
O=C(CSc1nnc(COc2ccc(Cl)cc2)n1Cc1ccco1)N1CCNC1=O | 4.26% (inactive)
CCOc1ccc2nc(NCCNC(=O)C(C)(C)C)c(C)cc2c1 | -13.1% (inactive)
c1ccc2c(c1)OCCOCCOCCO2 | 1.98% (inactive)
CC(C)C(c1nnnn1C1CCCC1)N1CCN(c2ccccc2F)CC1 (centres undefined) | -3.03% (inactive)
CC1CCN(C(=O)Cn2cc(C(=O)c3ccco3)c3ccccc32)CC1 | 3.46% (inactive)

Compound | inhibition
CCCCCN(C(=O)CCC(=O)OCC(=O)NCc1ccc(OC)cc1)c1c(N)n(CCCC)c(=O)[nH]c1=O | -7.19% (inactive)
Cc1ccn2c(-c3csc(Nc4ccc(C(=O)O)cc4)n3)c(C)nc2c1 | -7.16% (inactive)
O=C(CCc1ccccc1Cl)Nc1ccc(S(=O)(=O)Nc2nccs2)cc1 | -3.71% (inactive)
COc1ccc(-c2ccc3[nH]c4c(c3c2)CCN2C[C@H]3[C@H](C)ON(C)[C@H]3C[C@@H]42)cc1 | -7.97% (inactive)
COC(=O)CC(CC(=O)OC)n1cccc1 | -1.87% (inactive)
CCOc1ccccc1Nc1nnc(SCc2ccc(C(=O)OC)o2)s1 | -2.72% (inactive)
CC(C)[C@@H]1NC(=O)c2cc([N+](=O)[O-])cc(I)c2NCCC[C@@H](C(=O)NC(CC(=O)O)C(N)=O)NC(=O)[C@H](CO)NC1=O (some centres undefined) | -2.22% (inactive)
COc1ccc(CN2CCn3ncc(C(=O)Nc4ccc(Cl)cc4Cl)c3C2=O)cc1 | -3.68% (inactive)
Cn1c(N)c(C(=O)COC(=O)c2cccc(S(=O)(=O)N3CCOCC3)c2)c(=O)n(C)c1=O | -4.47% (inactive)
CCOC(=O)N1CCC(N2Cc3cccc(C(=O)Nc4c(C)cccc4CC)c3C2=O)CC1 | 8.26% (inactive)
COCCNC(=O)Cn1cc2c(n1)CCCCC2 | 4.24% (inactive)
C/C(=N\NC(=O)COc1c(C)cccc1C)c1cccs1 | -5.85% (inactive)
CCOC(=O)CC1COCCN1C(=O)c1cc(COc2ccc(F)c(F)c2)on1 (centres undefined) | -4.39% (inactive)
Cn1cncc1C#Cc1c(-c2ccsc2)sc2ccccc12 | 30% (active)
Cc1ccc(N=C2NC(=O)/C(=C/C=C/c3ccco3)S2)cc1C | 37.2% (active)
CN1CC(=O)N=C1N | -3.38% (inactive) and -0.141% (inactive)
O=C1Nc2ccc(Br)cc2/C1=N/N=C/C1=C(N2CCOCC2)C(=C\c2ccccc2)/CC1 | 30.5% (active)
CON(C)S(=O)(=O)c1ccc2c(c1)NC(=O)C1CCCN21 (centres undefined) | 10.3% (inactive)
Cc1cc(C=O)c(C)n1-c1ccc(NC2CCCCC2)c([N+](=O)[O-])c1 | 0.0872% (inactive)
Cc1cc(Cl)ccc1NNC(=O)c1snnc1C | 1.86% (inactive)
